The text below walks through data of PubChem BioAssay (NCATS).

Records with an inconclusive call do not appear. Calls of active or inactive are those of the source. Unless noted, the call rests on the fitted dose curve; in most records, active means well fitted curve in the direction sought with a large enough effect; inconclusive means small, poorly fitted or top-dose-only effect, or another doubt; inactive means no such curve, though single readings can be large; an effect the other way counts as inactive or inconclusive.

Assay [1] is described as follows: qHTS for differential inhibitors of proliferation of Plasmodium falciparum line W2 (AID 1883).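 Further: parasites grown with compound for 72 h before lysis and staining.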 Further: potency means the concentration at half of the fitted maximal effect. To be noted: Potency: Plasmodium falciparum W2 proliferation inhibition.
Assay [2] is described as follows: qHTS for differential inhibitors of proliferation of Plasmodium falciparum line HB3 (AID 1886).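 Further: parasites grown with compound for 72 h before SYBR Green readout.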 Further: potency means the concentration at half of the fitted maximal effect. Conditions: Potency: Plasmodium falciparum HB3 proliferation inhibition.
For assay [3], the target named is Ferritin light chain (Equus caballus) (UniProt P02791). Description: qHTS Validation Assay for Identification of Novel General Anesthetics (AID 2323). Further: series mostly up to about 77 µM. Put shortly:
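Normalized fluorescence response, scaled between free 1-AMA and 1-AMA/apoferritin complex, fitted to a four-parameter Hill equation for concentration-effect values. Binding mix: 10 uM horse-spleen apoferritin, 50% saturated 1-AMA in PBS; read 380/535 nm after 10 min.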

In assay [4] the target is ATP-dependent DNA helicase Q1 (Homo sapiens) (UniProt P46063). The experiment in a line: qHTS Validation Assay for Inhibitors of RecQ-Like Dna Helicase 1 (RECQ1) (AID 2353). Put shortly: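 50 nM RECQ1T1 preincubated 15 min with compound in Tris pH 8.0 buffer with MgCl2, DTT, Tween-20 and 2.5 ug/ml poly(dI-dC); started with 200 nM TAMRA/BHQ-2 forked duplex and 2 mM ATP. Unwinding read as fluorescence (525/598 nm), two reads 2 h apart.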
In general terms: In qHTS, concentration-response curves come from the screen itself.

Assay [5] addresses RecQ-like DNA helicase BLM (Homo sapiens) (UniProt P54132). Description: qHTS Validation Assay for Inhibitors of Bloom's syndrome helicase (BLM) (AID 2364). Put shortly: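 BLM 50 nM in 25 mM Tris-HCl pH 8.0, 5 mM NaCl, 2 mM MgCl2, 1 mM DTT, 0.01% Tween-20, 2.5 ug/ml poly(dI-dC); 15 min cpd preinc, RT. Start: 200 nM forked DNA + 2 mM ATP (final). TAMRA read, 2 reads 2 h apart.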

A short description of assay [6]: Cytometric Cell-Based qHTS for Inhibitors of the mTORC1 Signaling Pathway in MEF (Tsc2-/-, p53-/-) Cells (AID 2660).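 Further: percent of cells above a phospho-rpS6 to PI ratio cutoff in each well; series mostly up to about 38 µM.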 Put shortly:
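Cells are plated, treated with compound for 24 hrs at 37 degree Celsius, then fixed, blocked and immunostained for phospho-rpS6 Ser235/236. Propidium iodide counterstain follows. Per-well % positive cells is derived from the PI-normalized phospho-S6 signal.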

The nature of assay [7]: High Content Imaging Cell-Based qHTS for Inhibitors of the mTORC1 Signaling Pathway in MEF (Tsc2-/-, p53-/-) Cells (AID 2666).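 Further: percent of cells scored positive for phospho-rpS6 Ser235/236 immunostaining by imaging.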 An outline of the steps:
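Read-out: % positive cells per well, with thresholds from highest- and lowest-signal wells, based on phospho-rpS6 (Ser235/236) intensity normalized to Hoechst nuclear stain. Cells: Tsc2-/-, p53-/- MEFs carrying empty vector; compound 24 hrs, 37 degree Celsius.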

In assay [8] the target is Ubiquitin carboxyl-terminal hydrolase 2 (Homo sapiens) (UniProt O75604). Description: qHTS Validation Assay for Inhibitors of Ubiquitin-specific Protease USP2a Using CHOP2 as the Reporter (AID 463106). An outline of the steps:
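USP2 core (10nM final) was preincubated with compound for 30min at RT in 20mM Tris-HCl pH 8.0, 2mM CaCl2, 2mM beta-mercaptoethanol, 0.05% CHAPS. Ub-CHOP2 and reporter substrate (25nM each) were added, and fluorescence (Ex 485/Em 531nm) was read after 60min.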

Assay [9] concerns the target DNA polymerase III PolC-type (Bacillus subtilis (strain 168)) (UniProt P13267). Description: qHTS Validation Assay for the Inhibitors of DNA Replication in Gram-Positive Bacteria (AID 485295).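 Further: reconstituted holoenzyme with PolC plus beta clamp SSB and primase; PicoGreen fluorescence of double-stranded DNA made on primed circular M13 template; series mostly up to about 57 µM.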 An outline of the steps:
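Inhibition of DNA synthesis by the reconstituted PolC holoenzyme, monitored through PicoGreen staining of dsDNA formed from ssM13Gori, dNTPs and NTPs, with compound preincubation and room-temperature reaction.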

The target of assay [10] is Tumor susceptibility gene 101 protein (Homo sapiens) (UniProt Q99816). The experiment in a line: qHTS Validation Assay for Iinhibitors of HIV-1 Budding by Blocking the Interaction of PTAP/TSG101 (AID 485342; calls by dose curve). An outline of the steps: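 Compound wells held the Tsg101 binding domain (10 uM) and a FITC-conjugated PTAP peptide (50 nM) in buffer at pH 7.5 containing 0.15 M NaCl and 0.01% Tween 20; polarization was recorded after 20 min, r.t.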
Sequence of Tumor susceptibility gene 101 protein (Homo sapiens) (Q99816 whole entry, looked up, the tested form may be a part): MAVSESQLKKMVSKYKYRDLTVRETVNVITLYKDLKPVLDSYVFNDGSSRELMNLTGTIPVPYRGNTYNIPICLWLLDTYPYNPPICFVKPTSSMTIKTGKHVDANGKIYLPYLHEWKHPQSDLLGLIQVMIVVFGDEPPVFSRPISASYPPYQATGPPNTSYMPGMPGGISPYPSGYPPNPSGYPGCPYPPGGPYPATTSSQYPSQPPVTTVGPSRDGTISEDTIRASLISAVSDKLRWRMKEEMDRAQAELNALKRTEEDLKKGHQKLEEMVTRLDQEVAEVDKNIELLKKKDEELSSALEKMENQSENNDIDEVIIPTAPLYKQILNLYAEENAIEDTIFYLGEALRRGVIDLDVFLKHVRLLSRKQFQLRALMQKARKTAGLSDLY

Assay [11] concerns the target Beta-2 adrenergic receptor (Homo sapiens) (UniProt P07550). Description: qHTS validation assay of beta-arrestin-biased ligands of beta2-adrenergic receptor (AID 485366). Put shortly: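 Values derive from curve-fitted %Activity of a luminescent beta-arrestin recruitment reporter; compounds tested up to 46 microM on Tango cells for 18 hr at 37 degrees C, 5% CO2.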
Assay [12] is described as follows: qHTS Assay for Modulators of Human Peripheral Myelin Protein 22 (PMP22) Expression/Activity (AID 1967; active means well fitted curve in the direction sought with a large enough effect in the signal ratio; the % refers to the signal ratio). Put shortly:
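Engineered MSC80 cells, Pmp22-promoter green and EF-alpha red luciferase reporters; 24h compound treatment at 37 °C. Concentration-response fits on green, red and ratio signals, each overlap-corrected, with %Activity normalized to untreated wells.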

The nature of assay [13]: High Content Imaging Cell-Based qHTS for Inhibitors of the mTORC1 Signaling Pathway in MEF Cells (AID 2667).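 Further: Tsc2-/- p53-/- MEFs stably re-expressing wild-type Tsc2 exposed 24 h; series mostly up to about 38 µM.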 An outline of the steps: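 MEF (Tsc2-/-, p53-/-, WT Tsc2 re-expressed); cpd 24 h, 37 °C; PFA fix; Alexa-488 anti-p-rpS6 Ser235/236, PI, Hoechst; IN Cell imaging; Hoechst/Alexa-488 intensity ratio; % active cells, thresholds set from rapamycin and DMSO wells.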
Assay [14] can be described thus: Cytometry Cell-Based qHTS for Inhibitors of the mTORC1 Signaling Pathway in MEF cells (AID 2668).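 Further: Tsc2-/- p53-/- mouse embryonic fibroblasts stably re-expressing wild-type Tsc2; percent cells positive for phospho-rpS6 Ser235/236 relative to propidium iodide stain; series mostly up to about 38 µM.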 An outline of the steps: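 In MEFs grown in DMEM + 10% FBS, a 24 hrs compound exposure preceded imaging of phospho-rpS6 Ser235/236 by laser-scanning cytometry.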
Assay [15] in a line: Validation screen for small molecules that induce DNA re-replication in MCF 10A normal breast cells (AID 463097). Further: nearly all actives have a fitted effect of over 60% in size. An outline of the steps:
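Following 48 hr compound incubation (37 C, 5% CO2), MCF 10A cells receive Hoechst for 40 min at 37 C. Nuclei are then scanned (excitation 405 nm, emission 500-530 nm) for total fluorescence intensity.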

Assay [16] can be described thus: qHTS Validation Assay to Find Inhibitors of Chronic Active B-Cell Receptor Signaling (AID 485345; active means well fitted curve in the direction sought with a large enough effect in the main read-out, with a control signal flat, not every such curve was filed as active). An outline of the steps:
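TMD8 ABC-DLBCL cells with dox-inducible green luciferase–IκBα fusion and red native luciferase; compounds 46 uM–3 nM, 4 h at 37C with doxycycline in 0.5% FBS IMDM. Green/red ratio normalized to basal and 10 uM MG-132.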

Sequence of Beta-2 adrenergic receptor (Homo sapiens) (P07550 whole entry, looked up): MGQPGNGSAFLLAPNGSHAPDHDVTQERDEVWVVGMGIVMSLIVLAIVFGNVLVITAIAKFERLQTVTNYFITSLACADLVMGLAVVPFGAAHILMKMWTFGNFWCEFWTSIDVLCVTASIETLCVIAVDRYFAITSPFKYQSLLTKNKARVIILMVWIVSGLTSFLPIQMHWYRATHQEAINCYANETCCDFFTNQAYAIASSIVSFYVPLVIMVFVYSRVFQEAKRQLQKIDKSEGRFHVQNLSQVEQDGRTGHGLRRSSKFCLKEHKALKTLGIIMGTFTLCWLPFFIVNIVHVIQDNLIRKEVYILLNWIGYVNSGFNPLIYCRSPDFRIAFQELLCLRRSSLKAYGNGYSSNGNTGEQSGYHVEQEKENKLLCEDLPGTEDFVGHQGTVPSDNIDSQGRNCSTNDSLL
Sequence of Ferritin light chain (Equus caballus) (P02791 2-175 limits assumed): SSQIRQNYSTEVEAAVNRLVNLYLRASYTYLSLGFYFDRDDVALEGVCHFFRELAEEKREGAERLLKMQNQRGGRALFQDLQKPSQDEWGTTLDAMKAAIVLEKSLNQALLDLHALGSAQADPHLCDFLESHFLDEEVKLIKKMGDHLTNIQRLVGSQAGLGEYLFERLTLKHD
Sequence of RecQ-like DNA helicase BLM (Homo sapiens) (P54132 whole entry, looked up): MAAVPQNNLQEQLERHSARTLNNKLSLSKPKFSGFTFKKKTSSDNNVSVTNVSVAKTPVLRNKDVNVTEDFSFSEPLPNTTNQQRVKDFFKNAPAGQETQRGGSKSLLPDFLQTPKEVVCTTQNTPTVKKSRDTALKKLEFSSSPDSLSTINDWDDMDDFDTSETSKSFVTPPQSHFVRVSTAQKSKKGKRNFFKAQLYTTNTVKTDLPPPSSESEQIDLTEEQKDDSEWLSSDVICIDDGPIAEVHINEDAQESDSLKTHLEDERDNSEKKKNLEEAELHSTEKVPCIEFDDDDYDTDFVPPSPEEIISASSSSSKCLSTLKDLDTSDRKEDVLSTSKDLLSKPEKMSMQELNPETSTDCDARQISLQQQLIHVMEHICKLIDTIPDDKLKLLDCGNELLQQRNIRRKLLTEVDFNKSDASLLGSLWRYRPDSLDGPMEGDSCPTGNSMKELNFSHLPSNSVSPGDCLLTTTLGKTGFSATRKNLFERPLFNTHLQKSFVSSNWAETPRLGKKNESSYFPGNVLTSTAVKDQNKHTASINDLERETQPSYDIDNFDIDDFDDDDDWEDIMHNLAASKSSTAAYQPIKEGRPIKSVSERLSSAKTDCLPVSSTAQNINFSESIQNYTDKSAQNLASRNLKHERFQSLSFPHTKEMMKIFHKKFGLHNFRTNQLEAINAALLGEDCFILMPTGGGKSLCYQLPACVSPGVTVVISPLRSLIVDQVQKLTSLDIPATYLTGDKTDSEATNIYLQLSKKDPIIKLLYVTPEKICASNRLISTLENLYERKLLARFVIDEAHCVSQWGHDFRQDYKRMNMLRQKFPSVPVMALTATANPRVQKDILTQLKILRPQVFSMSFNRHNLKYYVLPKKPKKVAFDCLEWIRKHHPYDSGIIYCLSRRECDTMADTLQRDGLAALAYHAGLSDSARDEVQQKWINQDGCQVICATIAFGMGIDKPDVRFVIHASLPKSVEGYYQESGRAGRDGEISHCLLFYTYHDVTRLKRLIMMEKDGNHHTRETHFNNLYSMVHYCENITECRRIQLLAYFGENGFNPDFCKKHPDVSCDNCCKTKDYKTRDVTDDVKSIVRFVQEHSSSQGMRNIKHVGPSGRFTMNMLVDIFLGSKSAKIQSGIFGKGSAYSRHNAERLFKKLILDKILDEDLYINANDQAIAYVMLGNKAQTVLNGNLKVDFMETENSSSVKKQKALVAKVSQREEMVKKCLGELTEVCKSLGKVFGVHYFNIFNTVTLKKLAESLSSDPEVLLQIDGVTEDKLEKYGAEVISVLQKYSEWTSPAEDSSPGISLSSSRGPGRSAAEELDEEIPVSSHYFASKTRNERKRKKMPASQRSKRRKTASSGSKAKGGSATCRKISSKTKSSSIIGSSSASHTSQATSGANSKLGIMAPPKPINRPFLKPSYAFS
Sequence of Ubiquitin carboxyl-terminal hydrolase 2 (Homo sapiens) (O75604 whole entry, looked up): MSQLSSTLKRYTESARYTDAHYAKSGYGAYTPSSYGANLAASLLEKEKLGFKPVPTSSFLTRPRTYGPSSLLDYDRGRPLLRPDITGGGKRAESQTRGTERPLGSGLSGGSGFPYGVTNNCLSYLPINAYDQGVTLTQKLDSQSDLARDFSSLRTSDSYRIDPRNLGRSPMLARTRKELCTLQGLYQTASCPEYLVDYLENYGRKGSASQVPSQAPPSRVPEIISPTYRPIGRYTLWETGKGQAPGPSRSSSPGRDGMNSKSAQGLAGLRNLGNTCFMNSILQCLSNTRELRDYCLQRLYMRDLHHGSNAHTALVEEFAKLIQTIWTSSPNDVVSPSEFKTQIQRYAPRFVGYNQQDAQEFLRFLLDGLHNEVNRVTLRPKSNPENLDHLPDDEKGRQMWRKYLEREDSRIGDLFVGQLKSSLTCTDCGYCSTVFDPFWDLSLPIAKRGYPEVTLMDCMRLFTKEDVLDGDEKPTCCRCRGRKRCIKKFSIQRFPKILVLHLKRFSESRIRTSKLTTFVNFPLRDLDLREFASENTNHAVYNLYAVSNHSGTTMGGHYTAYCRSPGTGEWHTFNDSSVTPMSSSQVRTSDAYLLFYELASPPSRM
Sequence of DNA polymerase III PolC-type (Bacillus subtilis (strain 168)) (P13267 whole entry, looked up): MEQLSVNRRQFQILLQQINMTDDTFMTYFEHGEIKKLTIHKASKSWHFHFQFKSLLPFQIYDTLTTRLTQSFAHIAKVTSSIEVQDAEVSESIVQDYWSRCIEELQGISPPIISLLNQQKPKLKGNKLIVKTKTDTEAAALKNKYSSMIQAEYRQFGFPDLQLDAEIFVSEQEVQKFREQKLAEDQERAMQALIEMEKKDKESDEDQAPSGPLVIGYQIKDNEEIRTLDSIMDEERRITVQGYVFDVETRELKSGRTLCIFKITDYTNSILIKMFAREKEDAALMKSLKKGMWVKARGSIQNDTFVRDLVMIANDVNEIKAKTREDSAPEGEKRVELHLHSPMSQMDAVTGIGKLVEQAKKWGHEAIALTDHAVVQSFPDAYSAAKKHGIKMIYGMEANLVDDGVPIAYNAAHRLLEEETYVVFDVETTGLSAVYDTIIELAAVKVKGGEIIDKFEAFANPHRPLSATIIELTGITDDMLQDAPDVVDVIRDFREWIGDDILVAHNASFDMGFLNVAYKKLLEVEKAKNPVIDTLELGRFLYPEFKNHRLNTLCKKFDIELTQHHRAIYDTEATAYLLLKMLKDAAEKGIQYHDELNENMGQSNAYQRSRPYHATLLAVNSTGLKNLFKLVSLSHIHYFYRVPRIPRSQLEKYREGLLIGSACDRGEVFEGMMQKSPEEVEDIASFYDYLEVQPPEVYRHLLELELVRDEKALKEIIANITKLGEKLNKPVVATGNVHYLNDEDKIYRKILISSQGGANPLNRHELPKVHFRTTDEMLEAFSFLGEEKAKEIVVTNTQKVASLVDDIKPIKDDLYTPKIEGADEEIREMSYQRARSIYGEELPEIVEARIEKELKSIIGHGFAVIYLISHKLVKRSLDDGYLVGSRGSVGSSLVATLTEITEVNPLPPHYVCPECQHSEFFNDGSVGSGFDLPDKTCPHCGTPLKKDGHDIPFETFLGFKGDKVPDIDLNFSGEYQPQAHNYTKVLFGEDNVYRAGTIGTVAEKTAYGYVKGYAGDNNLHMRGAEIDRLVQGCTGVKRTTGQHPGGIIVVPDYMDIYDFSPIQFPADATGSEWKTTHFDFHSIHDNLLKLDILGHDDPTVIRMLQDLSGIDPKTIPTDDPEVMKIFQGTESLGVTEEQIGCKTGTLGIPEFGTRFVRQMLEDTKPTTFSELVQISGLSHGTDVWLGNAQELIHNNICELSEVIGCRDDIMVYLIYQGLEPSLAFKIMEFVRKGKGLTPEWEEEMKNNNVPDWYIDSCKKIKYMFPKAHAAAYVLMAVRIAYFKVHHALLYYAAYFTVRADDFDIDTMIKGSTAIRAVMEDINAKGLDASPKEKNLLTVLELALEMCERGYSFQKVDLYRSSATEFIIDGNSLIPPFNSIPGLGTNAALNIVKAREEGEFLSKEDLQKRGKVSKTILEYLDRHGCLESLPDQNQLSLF

As to `CC1CNCCN1S(=O)(=O)c1cccc2cnccc12` (stereo not given), the Potency in [1] was 7.08 µM (active). Also, the Potency result in assay [2], in assay [3], in [4], in [5], in assay [7] and in assay [8] was “inactive” throughout. For the same compound, the Potency entry in assay [9] was “inactive”. The outcome in assay [6], in [10] and in assay [11] was inactive.

As for `CN(C)CCC(c1ccc(Br)cc1)c1ccccn1` (stereo not given), the Potency in assay [1] was 0.891 µM (active). In addition, the Potency entry in assay [2], in assay [3], in assay [5], in [7], in assay [13] and in assay [14] was “inactive” each time. For the same compound, the Potency result in assay [15], in assay [8] and in [9] was “inactive” each time. Moreover, the result in [12], in [10], in assay [16] and in [11] was inactive.

Turning to `CCCOC(=O)c1c(-c2ccccc2)nc(CC)c(C(=O)SCC)c1CCC`, the Potency in assay [1] was 10 µM (active); in assay [2], 17.8 µM (active). In addition, the Potency entry in assay [4], in assay [7], in assay [13], in assay [14], in [8] and in assay [9] was “inactive” throughout. The compound was called inactive in assay [6], in assay [10], in [16] and in [11].

Regarding `Cc1ccc2c(c1)C(N1CCN(C)CC1)=Nc1cccnc1N2`, the Potency in assay [1] is 7.08 µM (active). Moreover, the Potency entry in assay [2], in assay [3], in [4], in [13], in [14] and in assay [15] was “inactive” each time. The Potency entry in assay [8] and in [9] was “inactive” each time. In addition, the compound was called inactive in [6], in assay [10] and in assay [11].

With `CN1CCN(c2nc3cc(C(F)(F)F)ccc3n3cccc23)CC1`, the results for the Potency in assay [1] and in assay [2] were 5.62 µM (active) and 11.2 µM (active), respectively. Further, the Potency result in assay [3], in assay [4], in assay [7], in [13], in assay [14] and in assay [8] was “inactive” throughout. Further, the Potency result in [9] was “inactive”. Besides, the result in [6] and in [10] was inactive.

Regarding `Nc1nc2[nH]c(=O)cnc2c(=O)[nH]1`, the Potency result in [1], in assay [2], in assay [4], in [5], in [7] and in assay [13] was “inactive” each time. Further, the Potency entry in assay [14], in assay [15], in [8] and in assay [9] was “inactive” throughout. Besides, the call in assay [6], in assay [10], in assay [16] and in assay [11] was inactive.

On to `CNc1cc(NS(=O)(=O)c2ccc(N)cc2)nc(NC)n1`, for which the Potency entry in assay [1], in assay [2], in assay [3], in [4], in [7] and in [13] was “inactive” each time. Moreover, the Potency result in assay [14], in assay [15], in assay [8] and in [9] was “inactive” each time. The compound was called inactive in [6], in assay [10], in [16] and in [11].

Regarding `CCCCOC(=O)NS(=O)(=O)c1sc(CC(C)C)cc1-c1ccc(Cn2c(CC)nc3c(C)cc(C)nc32)cc1`, the Potency in assay [1] was 7.94 µM (active); in [2], 12.6 µM (active). The Potency result in [3], in assay [4], in assay [7], in assay [8] and in assay [9] was “inactive” in each case. In addition, the call in [6], in assay [10] and in assay [11] was inactive.

On to `NCC(O)C1CCCCCCC1` (stereo not given), for which the Potency in assay [1] was 3.16 µM (active). For the same compound, the Potency entry in assay [2], in assay [4], in assay [7], in [13], in assay [14] and in [8] was “inactive” in each case. The Potency result in assay [9] was “inactive”. The result in assay [6], in assay [10], in assay [16] and in assay [11] was inactive.
